About 79,000 compounds went through this panel and 15% of them were active in at least one assay; those are over-represented in the sample as a whole. Activity calls are given as the source filed them. Cut-off read from the data, not from the text of the source: active = growth inhibition above about 70%; inactive = the rest. Where a SMILES comes first, the peptide text is derived from it. The star is where a group is joined. Myristoyl = CCCCCCCCCCCCCC(=O)*
Test: NCI Yeast Anticancer Drug Screen. Data for the sgs1 mgt1 strain (AID 161);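 note: 0% = growth of cultures given vehicle only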
Conditions: S. cerevisiae sgs1 mgt1 strain, at 50.0 µM, hits give high values
Procedure, shortened: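 Compounds are added to genetically altered yeast, and growth is compared with cultures given vehicle alone to give percent inhibition.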

Row | Compound | growth inhibition
1 | NS(=O)(=O)c1ccc(NC2=CC(=O)C(=O)c3ccccc32)cc1 | -21.4% (inactive)
2 | O=[N+]([O-])c1ccccc1C=NC12CC3CC(CC(C3)C1)C2 | 9.95% (inactive)
3 | c1ccc(SCCP(CCP(c2ccccc2)c2ccccc2)c2ccccc2)cc1 (stereo not given) | 14.3% (inactive)
4 | CC(=O)CC(=O)NCCCN1CCCCCC1 | -9.45% (inactive)
5 | CCCCCCCC(=O)OCC1OC(n2cc(F)c(=O)[nH]c2=O)C(NC(=O)OCc2ccccc2)C(O)C1O (stereo not given) | -66.8% (inactive)
6 | NNC(=O)CSc1ncnc2nc[nH]c12 | 0.55% (inactive)
7 | Cc1ccc(-c2nc(-c3nccc4ccccc34)oc2-c2ccccc2)cc1 | -45.4% (inactive)
8 | CCc1nnc(CC)n1N | 41.8% (inactive)
9 | O=C1CCCC2=C1CC1=C(CCCC1=O)N2c1ccc([N+](=O)[O-])cc1 | -42% (inactive)
10 | CC(=O)Nc1ccc(/C=N\NC(=S)Nc2ccc(F)cc2)cc1 | -3.9% (inactive)
11 | COc1cccc(-c2nsc(=O)o2)c1 | 24.3% (inactive)
12 | O=C1N=C2C=CC=CN2CC1O (stereo not given) | -7.7% (inactive)
13 | CC1(C)N=C(N)N=C(N)N1CCCCc1ccccc1 | -27.4% (inactive)
14 | CC#Cc1c(C#CC)c(OC)c2c(c1OC)C(=O)c1ccccc1C2=O | -26.2% (inactive)
15 | COc1ccc(CCN=C(N)CCl)cc1 | 7.4% (inactive)
16 | S=C(Nc1c2c(nc3ccccc13)CCCC2)Nc1c2c(nc3ccccc13)CCCC2 | -0.3% (inactive)
17 | CC1(C)CC(=O)C2(C)C(C1O)C2C1C2C(O)C(C)(C)CC(=O)C21C (stereo not given) | -5.3% (inactive)
18 | CC(=O)c1c2c(cc3c1CC1(C3)Cc3cc4c(c(C(C)=O)c3C1)CCC4)CCC2 | -4% (inactive)
19 | O=C1OC(=O)C2C1C1C=CC2C1(c1ccccc1)c1ccccc1 (stereo not given) | 8.95% (inactive)
20 | CCC1(C)C(=O)SC(=S)N1C (stereo not given) | -4.9% (inactive)

Row | Compound | growth inhibition
21 | CCN(CC)c1ccc(N=C2C=C(C(=O)Nc3ccccc3)C(=O)c3ccccc32)cc1 | -14.4% (inactive)
22 | O=C(CCN1CCCC1)c1ccccc1 | -11.4% (inactive)
23 | CC(=O)C1CN(C)CCC1=O (stereo not given) | -19.8% (inactive)
24 | CC1=NNC(=O)C1(C)C | -20.6% (inactive)
25 | Cc1cc(C)c2c(ccc3ccccc32)n1 | -23.4% (inactive)
26 | O=C(Oc1cccc2ccccc12)c1cccnc1 | 6.4% (inactive)
27 | NS(=O)(=O)c1ccc(N=C2C(=O)Nc3ccccc32)cc1 | -14.6% (inactive)
28 | CCCCCCCCCCCCCC(=O)NCC(=O)NC(CO)C(=O)NC(CO)C(=O)NC(CCCCN)C(=O)NC(CO)C(=O)NC(CCCCN)C(=O)N1CCCC1C(=O)NC(CCCCN)C(=O)NC(CC(=O)O)C(N)=O (stereo not given) (Myristoyl-GSSKSKPKD-NH2; configuration not given here) | -3.9% (inactive)
29 | CC12CC3(Nc4ccccc4C3(C)O)OC1(C)c1ccccc1N2 (stereo not given) | 10.3% (inactive)
30 | OCC=C1CCCCCC1 | 1.5% (inactive)
31 | O=C1NCC/C1=C\c1ccccc1 | -4.6% (inactive)
32 | COc1ccc(N=NC(=S)NNc2ccc(OC)cc2Oc2ccccc2)c(Oc2ccccc2)c1 | 29.4% (inactive)
33 | C[C@@H](O)CO | 1.7% (inactive)
34 | CCOC(=O)C1/C(=C\O)C(=O)c2cc(OC)c(OC)cc2C1c1ccc(OC)c(OC)c1 (stereo not given) | 20.6% (inactive)
35 | COc1cc(OC)c(NC(=O)Nc2ccc([N+](=O)[O-])cc2OC)cc1Cl | -7.15% (inactive)
36 | Cc1cccc(CC(N)C(=O)O)c1 (stereo not given) | -6.95% (inactive)
37 | NC(N)=Nc1cccc2ccccc12 | -5.65% (inactive)
38 | O=Cc1[nH]c(=S)[nH]c(=O)c1Cc1cccc(Cl)c1 | 83.2% (active)
39 | C1CCN(CCC2CCNCC2)C1 | -15.1% (inactive)
40 | O=C(O)c1cccc2c1cc(Br)c1ccccc12 | 32% (inactive)
